High-throughput results: PubChem, National Center for Advancing Translational Sciences (NCATS)
In the library only some 15% were active in any assay of this set; here they are far more common.
ELG1 DNA repair = qHTS screen for small molecules that inhibit ELG1-dependent DNA repair in human embryonic kidney (HEK293T) cells expressing luciferase-tagged ELG1; HEK293T ELG1-luciferase reporter, luminescence, 16 h; DNA damage induced by 5-fluorouridine; Potency, µM (highest dose often 46.1 µM), inactives show at the highest dose activity change, negative = inhibition, usual class: inhibitors; 2.3% of 330,000 active; AID 504467, 2011; also: nearly all actives have a fitted effect of over 55% in size
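In this reporter screen, reduction of luminescence relative to DMSO vehicle indicated activity. Compounds and 5-fluorouridine were added together to 2,000 cells per well, incubated for 16 hr at 37 °C, then developed with ONE-Glo.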
DT40 TDP1 no CPT = qHTS for Inhibitors of human tyrosyl-DNA phosphodiesterase 1 (TDP1): qHTS in cells in absence of CPT; Potency, µM (series often up to 46.2 µM), without a hit: at the highest dose activity change, negative = growth inhibition, actives largely listed as inhibitors; DT40 Tdp1-/- hTDP1 cells, no CPT, ATP luminescence, 48 h; 15% of 420,000 active; also: nearly all actives have a fitted effect of over 55% in size
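No-CPT arm: Tdp1-/-;hTDP1 DT40 cells (400/well) plus compounds, incubated ≥48 hr at 37 °C. Readout CellTiter-Glo luminescence.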
RORg inh = qHTS for inhibitors of ROR gamma transcriptional activity. Nuclear receptor ROR-gamma (Mus musculus), P51450. Drosophila S2 Gal4-RORgamma UAS-luciferase reporter, 20 h. Potency, µM (titrated, usually from 53.6 µM), without a hit: at the highest dose activity change, negative = inhibition, usual class: inhibitors. 5.4% of 310,000 active. AID 2551, 2010; also: nearly all actives have a fitted effect of over 60% in size
Target sequence (P51450 whole entry, looked up, the tested form may be a part): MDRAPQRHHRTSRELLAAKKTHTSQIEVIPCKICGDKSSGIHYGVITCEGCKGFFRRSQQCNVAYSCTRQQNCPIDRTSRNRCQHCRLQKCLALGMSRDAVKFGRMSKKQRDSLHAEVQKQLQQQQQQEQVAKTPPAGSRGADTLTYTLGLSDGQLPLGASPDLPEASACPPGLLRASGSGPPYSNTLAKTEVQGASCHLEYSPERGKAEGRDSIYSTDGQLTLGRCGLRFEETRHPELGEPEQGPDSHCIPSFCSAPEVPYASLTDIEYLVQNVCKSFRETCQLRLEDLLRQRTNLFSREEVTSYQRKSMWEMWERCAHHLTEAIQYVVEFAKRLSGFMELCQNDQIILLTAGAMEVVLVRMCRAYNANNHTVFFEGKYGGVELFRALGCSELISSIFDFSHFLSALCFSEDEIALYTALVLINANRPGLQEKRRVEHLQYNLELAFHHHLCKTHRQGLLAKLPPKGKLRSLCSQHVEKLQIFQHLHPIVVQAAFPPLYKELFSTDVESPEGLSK
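Stably transfected Drosophila Schneider cells are the test system, with ROR gamma fused to Gal4 and luciferase under UAS control; luminescence is read after 20 hr of 700 uM copper sulfate induction at ambient temperature.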
12-LOX inh = Primary qHTS assay for inhibitors of human arachidonate 12S-lipoxygenase (ALOX12): Round 2 | Polyunsaturated fatty acid lipoxygenase ALOX12 (Homo sapiens), P18054 | Potency, µM (series often up to 108 µM), for the others: at the top dose activity change, negative = inhibition, usual class: inhibitors | AID 1671190, 2021 | 1.1% of 580,000 active | purified 12hLO, xylenol orange hydroperoxide absorbance
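Purified human 12hLO (150 nM final) in 25 mM Hepes, 0.01% Triton X-100, pH 7.0 was preincubated 15 min at room temperature with compound. Then 40 uM arachidonic acid was added, 30 min. Hydroperoxide was read by Fe-XO absorbance ratio 573/405 nm.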
DT40 TDP1 CPT = qHTS for Inhibitors of human tyrosyl-DNA phosphodiesterase 1 (TDP1): qHTS in cells in presence of CPT | 12% of 420,000 active | Potency, µM (doses to about 46.2 µM), inactives show top-dose activity change, negative = growth inhibition, actives largely listed as inhibitors | chicken DT40 Tdp1-/-;hTDP1 cells + 20 nM CPT, ATP luminescence, 48 h | AID 686979, 2013; also: nearly all actives have a fitted effect of over 55% in size
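Cell growth measured by CellTiter-Glo luminescence after a minimum 48 h, 37 C compound exposure with 20 nM CPT in Tdp1-knockout DT40 cells stably expressing hTDP1, seeded 400/well; qHTS titration format.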
VP16 counter = VP16 counterscreen qHTS for inhibitors of ROR gamma transcriptional activity | Drosophila S2 Gal4-VP16 UAS-luciferase, luminescence, 20 h | Potency, µM (series often up to 53.6 µM), without a hit: at the highest dose activity, negative = inhibition, usual class: inhibitors | 3.5% of 310,000 active | AID 2546, 2010;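 also: Gal4-VP16 expression switched on by copper sulfate through the metallothionein promoter; nearly all actives have a fitted effect of over 50% in size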
Numbers without * were called inactive; ? = inconclusive; . = no result given; [ ] = remark or other dose. Calls follow the shape of the dose curve; as a rule, active = well fitted curve in the direction sought with a large enough effect; inconclusive = small, poorly fitted or top-dose-only effect, or another doubt; inactive = no such curve, though single readings can be large; an effect the other way counts as inactive or inconclusive. % is scaled to controls: 0 for no effect and ±100 for the full control effect; potency is read from the fitted curve at half-maximal effect.

SMILES | ELG1 DNA repair | DT40 TDP1 no CPT | RORg inh | 12-LOX inh | DT40 TDP1 CPT | VP16 counter
Cc1ccc(S(=O)(=O)NCc2ccccc2)cc1C(=O)N(C)CC(=O)Nc1ccccc1Br | . | -17.1% | . | 5.8% | ? | .
O=C(/C=C/c1ccc(Cl)cc1)NC(=S)Nc1ccc(N2CCOCC2)c(Cl)c1 | ? | 11.6µM* | ? | -20.6% | 11.6µM* | 5.62µM*
C1=CCC(c2nc(C3CCOCC3)nn2-c2cccnc2)C1 | . | . | . | 87.4% | . | .
COc1ccc(NC(=O)CSc2nnc3c4c(nc(-c5ccccc5)n23)CC(C)(C)OC4)cc1 | 18.4µM* | ? | 28.3% | -14.9% | ? | -0.7%
COc1ccc(-c2cnnc(N/N=C/c3ccc(O)cc3)n2)cc1 | ? | 11.6µM* | 3.1% | 1.9% | ? | -0.1%
COc1cccc(C(=O)NCC2CCCN(Cc3ccc(C)s3)C2)c1OC (configuration not stated) | . | . | . | 50.0% | . | .
Cc1ccc(NC(=O)c2cc(S(=O)(=O)N3CCc4ccccc43)cn2C)cc1 | -26.7% | ? | ? | 336.4% | ? | -0.7%
COc1c[nH]n(C2CCCCC2)c(=O)c1=O | -1.3% | -19.7% | 20µM* | ? | ? | ?
CCOC(=O)c1cc([N+](=O)[O-])sc1NC(=O)c1ccc(S(=O)(=O)N2CC3(C)CC2CC(C)(C)C3)cc1 (configuration not stated) | ? | 2.59µM* | 16.2% | 3.2% | 2.31µM* | -1.6%
CCCNC(=O)C1(C)CCN(C(=O)c2cc(C)n(C(C)(C)C)n2)C1 (configuration not stated) | . | -14.6% | . | -2.4% | -14.6% | .
CCn1c(SCC(=O)c2ccc[nH]2)nnc1-c1ccncc1 | . | . | . | -1.1% | . | .
COc1cccc2ccc(N3CCN(Cc4ccccc4)CC(O)C3)nc12 (configuration not stated) | . | . | . | 15.5% | . | .
CCCNC(=O)CN(C)Cc1nc2ccccc2o1 | . | . | . | -6.5% | . | .
Cc1nn(Cc2c(F)c(F)c(F)c(F)c2F)c(C)c1NC(=O)c1ccc(COc2ccc(Cl)cc2Cl)o1 | -21.3% | 14.6µM* | ? | -29.7% | 20.6µM* | -4.1%
Cc1ccc(S(=O)(=O)CC(=O)N2CCN(c3ccc([N+](=O)[O-])cc3)CC2)cc1 | 10.3µM* | ? | . | ? | 13µM* | .
C=CCNC(=O)c1ccc(Cn2c(=S)[nH]c3cc4c(cc3c2=O)OCO4)cc1 | ? | -27.1% | -29.0% | 0.0% | ? | -0.3%
CSc1nc2ccc(NC(=O)Cc3cccc(C(F)(F)F)c3)cc2s1 | . | . | . | -10.0% | . | .
O=S(=O)(c1cccs1)N1CCN(c2ccnc3cc(Cl)ccc23)CC1 | ? | 23.1µM* | ? | 20.2% | 13µM* | ?
COc1cccc(N2[C@@H](CC(C)=O)c3ccc(/C=C/C(C)=O)cc3S2(=O)=O)c1 | . | 5.17µM* | . | -3.6% | 5.17µM* | .
Nc1ncnc2c1c(-c1ccc(Oc3ccccc3)cc1)cn2C1CCCC1 | ? | 18.4µM* | -26.4% | 1.1% | ? | ?
CCCCCNC(=O)CSC1=N/C(=C\c2ccc(Cl)c(Cl)c2)C(=O)N1CC | 0.0% | -5.2% | -25.3% | 466.5% | -13.2% | 1.0%
O=C(O)c1ccccc1-c1ccccc1C(=O)Nc1nc2ccccc2s1 | 19.8% | 1.4% | ? | ? | -17.9% | -16.9%
CCOCCCNC(=O)c1[nH]c2cc(OC)ccc2c1Sc1ccccc1 | . | -3.6% | . | -17.4% | -24.8% | .
